Assay outcomes deposited in PubChem by Sanford-Burnham Center for Chemical Genomics.
Compounds with a hit are over-represented: about 2.6% of the library has one in this group of screens.
PHOSPHO1 inh: PHOSPHO1 (human) inhibition | inhibition, % at 13.3 µM | recombinant PHOSPHO1, absorbance phosphatase assay | Q8TCT1 | 1.1% of 290,000 active; in the data active means inhibition above about 60%
A3G deaminase: APOBEC3G (human) deaminase inhibition. AID 493012. 0.28% of 330,000 active. Q9HC16. recombinant A3G, ssDNA deamination FAM/TAMRA fluorescence. inhibition, % at 20 µM;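 active means inhibition of at least 40% at 20 µM, with no more than 30% in the related APOBEC3A deaminase screen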;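 further: plate controls were DMSO wells with A3G for no effect and wells lacking A3G enzyme for full effect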
eIF4H FP inh: inhibitors of RNA binding by human eIF4H | inhibition, % at 35 µM | AID 2012 | Q15056 | eIF4H fluorescence polarization binding assay | 0.94% of 290,000 active;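 further: calls also rest on retests at 20 µM and on dose response follow-up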
A3A deaminase: human APOBEC3A DNA deaminase inhibition. 0.41% of 330,000 active. recombinant A3A, FAM/TAMRA ssDNA deamination fluorescence. P31941. inhibition, % at 20 µM;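 active means at least 40% inhibition at 20 µM here, with at most 30% in a related deaminase screen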;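 further: plate controls were A3A with DMSO for no effect and wells lacking A3A enzyme for full effect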
PABP1 MLLE inh: blocks PAM2 peptide binding to the PABP1 MLLE domain; P11940; GST-MLLE / FITC-PAM2 fluorescence polarization; inhibition, % at 20 µM; 0.36% of 360,000 active; AID 588489; in the data active means inhibition above about 35%, passing the limit was not always enough;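 further: plate controls were DMSO wells with GST-MLLE for no effect and wells lacking GST-MLLE protein for full effect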
Target sequence (P11940 whole entry, looked up, the tested form may be a part): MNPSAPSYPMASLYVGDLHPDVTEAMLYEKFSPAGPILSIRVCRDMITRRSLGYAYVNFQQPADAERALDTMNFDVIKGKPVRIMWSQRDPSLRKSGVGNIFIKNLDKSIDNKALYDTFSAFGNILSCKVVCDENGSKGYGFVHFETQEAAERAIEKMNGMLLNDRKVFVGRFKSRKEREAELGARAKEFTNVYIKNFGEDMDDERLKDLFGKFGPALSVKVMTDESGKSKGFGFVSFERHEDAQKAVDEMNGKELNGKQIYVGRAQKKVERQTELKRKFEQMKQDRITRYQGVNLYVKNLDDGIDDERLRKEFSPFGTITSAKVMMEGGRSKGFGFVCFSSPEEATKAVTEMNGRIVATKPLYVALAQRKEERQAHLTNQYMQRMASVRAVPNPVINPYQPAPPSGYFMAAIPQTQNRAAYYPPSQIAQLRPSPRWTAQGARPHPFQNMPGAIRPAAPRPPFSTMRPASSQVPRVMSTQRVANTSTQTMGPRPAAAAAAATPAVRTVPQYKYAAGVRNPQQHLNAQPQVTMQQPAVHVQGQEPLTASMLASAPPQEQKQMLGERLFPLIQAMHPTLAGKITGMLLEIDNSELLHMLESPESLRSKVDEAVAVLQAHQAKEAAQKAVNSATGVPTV
PABP polyA inh: blocks human PABP binding to poly(A) RNA; calls only at 35 µM; P11940; AID 2014; 1% of 290,000 active; fluorescence polarization;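 further: calls also rest on retests at 20 µM and on dose response follow-up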
* marks the source's active call; other numbers are inactive results; i = inactive; ? = inconclusive; . = not tested or not shown; + = active, no number. Unless noted, how the calls were made is not given here.

SMILES	PHOSPHO1 inh	A3G deaminase	eIF4H FP inh	A3A deaminase	PABP1 MLLE inh	PABP polyA inh
Cc1cc(C=C2C(=O)NC(=O)NC2=O)c(C)n1-c1ccc2c(c1)OCO2	-8.8	-4.8	65.2	-1.6	-15.0	i
CC(=O)Nc1ccc(N=Cc2c(O)n(Cc3ccco3)c(=O)[nH]c2=O)cc1	-36.5	8.0	68.4	3.8	18.2	i
O=c1cc(C(F)(F)F)c2cc3c4c(c2o1)CCCN4CCC3	7.2	-103.9	?	-54.5	i	+
C[N+](C)(C)CC(=O)O	.	-6.2	.	-2.2	-7.4	.
Cc1cccc(CCNCc2cc3cccc(C)c3[nH]c2=O)c1	23.9	-0.9	4.5	-1.3	5.9	i
O=C(CSC1c2ccccc2-c2ccccc21)N/N=C/c1ccccc1O	1.7	-0.8	6.2	3.5	40.0*	i
CCCCn1c(NS(=O)(=O)c2ccccc2)c(C(=O)OCC)c2nc3ccccc3nc21	83.4*	.	+	.	-4.4	+
O=c1[nH]c(O)c(N=Nc2cccc(S(=O)(=O)N3CCOCC3)c2)c(=O)[nH]1	60.0*	-4.8	1.0	-0.5	8.2	i
Cc1cc(/C=C2\C(=O)NC(=O)N(c3ccccc3F)C2=O)c(C)n1-c1cc(C(=O)O)cc(C(=O)O)c1	23.9	72.1	65.0	92.8	15.5	+
CN1C(=O)NC(=O)/C(=C/c2ccc(C(=O)O)cc2)C1=O	17.7	-5.4	7.6	10.1	23.3	i
CC1C(OC(=O)CCC(=O)NC(C)(C)CO)O[C@H]2OC3(C)CC[C@H]4[C@H](C)CCC1C24OO3 (stereo partly specified)	36.0	-2.2	4.9	-2.0	-13.2	i
CCN1C(=O)NC(=O)/C(=C\c2ccc(N3CCOCC3)cc2OC)C1=O	22.9	-5.4	?	-2.9	.	+
CCC(C)N=Cc1c(O)n(-c2ccccc2)c(=O)[nH]c1=O (stereo unspecified)	53.0	16.1	-4.8	0.5	45.6*	i
Cc1cc2c(C(F)(F)F)cc(=O)oc2c2c1NCCC2	45.0	-1.1	?	4.8	40.7	?
CN(C)P(=O)(CCl)Nc1ccccc1 (stereo unspecified)	3.1	-3.9	96.1*	-2.0	9.6	+
Cc1ccc(-n2c(O)c(C=Nc3ccccc3N)c(=O)[nH]c2=O)cc1C	12.5	-3.4	1.5	0.1	-26.9	i
CN(C)CP(=O)(Nc1ccccc1)N(C)C (stereo unspecified)	-4.9	-2.6	9.9	6.8	3.4	i
O=C1NC(=O)C(=Cc2ccc(-c3ccccc3[N+](=O)[O-])o2)C(=O)N1	-10.5	-5.5	14.7	-4.9	17.1	i
Cc1cc(/C=C2\C(=O)NC(=O)N(C)C2=O)c(C)n1-c1ccc2c(c1)OCO2	18.2	3.1	73.3	10.3	1.2	i
COC(=O)C1=C(c2cccc(OC)c2OC)C[C@@H]2CC[C@H]1N2C(=O)N1CCCCC1	.	-8.1	.	-3.8	4.0	.
COCc1cc(OC(=O)N(C)C)nc(-c2ccccc2)n1	16.0	-6.4	-5.0	-2.5	3.8	i
O=c1[nH]c(=O)n(-c2ccc(F)cc2)c(O)c1C=Nc1ccccc1N1CCCC1	20.7	7.7	63.8*	4.7	-57.9	+
Oc1ccc(/C=N/NP(=S)(c2ccccc2)c2ccccc2)cc1	83.3*	29.0	0.3	0.3	30.4	i
Cn1c(O)c(C=Nc2ccccc2Sc2ccccc2)c(=O)n(C)c1=O	-8.1	-3.3	86.8	0.7	2.2	+
CC(=O)CC(=O)C1C(=O)N(C)C(=O)N(C)C1=O	31.7	-9.9	7.8	-1.7	-0.7	i
SMILES	PHOSPHO1 inh	A3G deaminase	eIF4H FP inh	A3A deaminase	PABP1 MLLE inh	PABP polyA inh
O=c1[nH]c(=O)n(-c2cccc(Cl)c2)c(O)c1/C=N/c1ccccn1	19.2	-1.8	85.3*	0.3	-33.3	+
CCCCC(=O)N/N=C/c1c(O)n(Cc2ccco2)c(=O)[nH]c1=O	10.9	7.8	85.8	15.0	-34.9	+
CCC(C)NC(=O)c1c(N)n(CCCOC)c2nc3ccccc3nc12 (stereo unspecified)	0.6	-9.6	60.6*	-6.6	7.8	+
Cc1c(N=Nc2c(O)n(Cc3ccccc3)c(=O)[nH]c2=O)c(=O)n(-c2ccccc2)n1C	4.2	-7.9	7.6	10.1	-52.2	i
CN1C(=O)NC(=O)/C(=C/c2ccc([N+](=O)[O-])o2)C1=O	16.6	31.3	?	66.3	.	+
O=C(N/N=C/c1c(O)n(Cc2ccco2)c(=O)[nH]c1=O)c1ccccc1O	17.7	11.6	53.2*	39.5	-57.5	i
CNS(=O)(=O)c1ccc(N=Cc2c(O)n(-c3ccccc3)c(=O)[nH]c2=O)cc1	-5.1	-4.0	?	-0.3	-9.2	i
Cc1cc(/C=C2/C(=O)NC(=O)N(C)C2=O)c(C)n1-c1ccccc1	26.0	-11.0	68.7	1.5	-12.3	+
Cc1ccc(/C=C2/C(=O)NC(=O)N(C)C2=O)cc1	-0.5	-5.1	?	0.1	15.3	+
CCOC(=O)c1c(N)n(CCN2CCCCC2)c2nc3ccccc3nc12	-6.0	-5.2	94.5*	4.8	-12.4	+
C1=C(c2c[nH]c3ccccc23)CCNC1	-2.2	-8.4	95.0*	-4.4	.	+
O=C1NC(=O)N(c2ccccc2)C(=O)/C1=C\c1ccc([N+](=O)[O-])o1	62.3*	82.5	78.0*	87.7	.	+
CN1C(=O)NC(=O)/C(=C/c2ccc([N+](=O)[O-])s2)C1=O	-83.8	3.9	63.7*	7.7	22.5	+
O=C1NC(=O)N(c2ccccc2F)C(=O)/C1=C/c1cn(CC(=O)N2CCOCC2)c2ccccc12	23.2	-0.2	?	-3.9	.	?
CC(C)N1CC=C(c2c[nH]c3ccccc23)CC1	13.5	-0.6	-1.4	-6.7	-1.8	i
Cc1ccc2c(c1)C1CN(C)CCC1N2C(=O)COc1ccc(S(=O)(=O)N2CCOCC2)cc1 (stereo unspecified)	24.9	-2.9	-4.1	-0.8	5.8	i
O=C(CSC1c2ccccc2-c2ccccc21)N/N=C/c1ccc(C(=O)O)cc1	20.5	7.1	-6.9	-0.7	-0.1	i
Cc1cc(C=C2C(=O)NC(=S)NC2=O)c(C)n1-c1ccc2c(c1)OCO2	-2.9	19.7	92.0	20.1	-57.0	+
CC(C)(O)[C@@H]1[C@H]2OC(=O)[C@@H]1[C@]1(O)C[C@H]3O[C@]34C(=O)O[C@H]2[C@]14C (tested in a mixture with another compound)	.	-2.8	.	-2.9	.	.
CCCC(=O)NC(Oc1ccc(C(C)=O)cc1)C(Cl)(Cl)Cl (stereo unspecified)	-21.5	-7.9	-8.1	-2.6	-15.2	i
CC(C)(C)n1nnnc1C(c1cccc2ccccc12)N1CCC2(CC1)C(=O)NCN2c1ccccc1 (stereo unspecified)	.	.	.	.	16.8	.
COc1cc(/C=N/NP(=S)(c2ccccc2)c2ccccc2)ccc1O	28.6	-1.6	-9.1	4.4	18.4	i
